# Calls of active or inactive are those of the source. Calls come from the whole dose curve; as a rule, active = well fitted curve in the direction sought with a large enough effect in the repeat runs; inconclusive = weak or mixed curves; inactive = flat fitted curve, though single readings scatter.
# Experiment: qHTS assay to test for compound auto fluorescence at 535 nm (green) in HEK293 cell free culture (AID 720682)
# Conditions: cell-free medium, green autofluorescence 485/535 nm, hits give high values; series mostly up to 91.3 µM
# In short: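 DMEM + 10% FBS, cell-free; cpd or DMSO pinned in; Ex485/Em535 read; output as fluorescein-equivalent signal.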
# % is set by controls: 0 for no effect and ±100 for the full control effect.
SMILES,outcome,activity change
O=[N+]([O-])c1ccc(CCO)cc1,inactive,
COc1cc(O)cc(O)c1,inactive,
O=C(O)CCNC(=O)c1ccc(N=Nc2ccc(O)c(C(=O)O)c2)cc1,inactive,
CC(C)c1cccc(C(C)C)c1N,inactive,
CO[Si](OC)(OC)OC,inactive,
NS(=O)(=O)c1cc2c(cc1Cl)NC(CSCc1ccccc1)=NS2(=O)=O,,-0.222% [at 18.6 µM] (inactive)
CCCCOCC(C)OCC(C)O (stereo not drawn),inactive,
Cc1ccccc1C(=O)O,inactive,
CCCCCCCCCCCCCCCCCCOCC(O)CO (stereo not drawn),inactive,
C=CCOc1nc(OCC=C)nc(OCC=C)n1,inactive,
Cn1ccc2cc3c(cc21)CCN3C(=O)Nc1cccnc1,inactive,

# Experiment: qHTS assay to test for compound auto fluorescence at 590 nm (red) in HEK293 cell free culture (AID 720683)
# Conditions: cell-free medium autofluorescence, Ex540/Em590 red; series mostly up to 91.3 µM
# In short: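 Cell-free wells of DMEM with 10% FBS received compound, and intrinsic fluorescence was read at excitation/emission 540/590 nm. Values expressed as equivalence to Rose Bengal sodium.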
SMILES,outcome,"fluorescence, % of fluorescent control"
CC(=O)CCc1ccc(O)cc1,inactive,
NC(=O)c1ncn([C@@H]2O[C@H](CO)[C@@H](O)[C@H]2O)c1N,inactive,
c1ccc(SCCSc2ccccc2)cc1,inactive,
CC(C)[N+](C)(C)CC(O)COc1cccc2ccccc12 (stereo not drawn),inactive,
C=C(C)[C@H]1CC=C(C)CC1,inactive,
CSc1nc(NC2CC2)nc(NC(C)(C)C)n1,inactive,
CC(O)CN(CCCN(C)C)CCCN(C)C (stereo not drawn),inactive,
COC[C@H](c1ccc(C(F)(F)F)cc1)N1CCN(C2(C)CCN(C(=O)c3c(C)ncnc3C)CC2)C[C@H]1C,inactive,
OCCN1C[C@H](O)[C@@H](O)[C@H](O)[C@H]1CO,inactive,
[O-][N+](=Nc1ccccc1)c1ccccc1,inactive,
O=[N+]([O-])c1ccc(Oc2ccc([N+](=O)[O-])cc2)cc1,inactive,
OCC(O)[C@@H](O)[C@H](O)[C@H](O)CO[C@H]1O[C@H](CO)[C@@H](O)[C@H](O)[C@H]1O (stereo partly drawn),inactive,
CC(C)c1cccc(O)c1,inactive,
CO,inactive,
COc1cccc(Br)c1,inactive,
CCc1cc(S(=O)(=O)O)c2cc(C(C)C)cccc1-2,inactive,
O=C(O)C(O)[C@H](O)[C@@H](O)[C@H](O)[C@H](O)CO (stereo partly drawn),inactive,
CCCCCCCCC=O,inactive,

SMILES,outcome,"fluorescence, % of fluorescent control"
C=C(C)C(=O)NCCCN(C)C,inactive,
CC(C)(O)C(=O)c1ccc(OCCO)cc1,inactive,
N#CCN(CC#N)CCN(CC#N)CC#N,inactive,
CC/C=C\CCCCO,inactive,
COc1cccc(OC)c1,inactive,
CCCCCCOC(=O)c1ccccc1O,inactive,
CC(C)N1C(=O)c2ccccc2C1=O,inactive,
O=[N+]([O-])c1ccc(CCO)cc1,inactive,
COc1cc(O)cc(O)c1,inactive,
O=C(O)CCNC(=O)c1ccc(N=Nc2ccc(O)c(C(=O)O)c2)cc1,inactive,
CC(C)c1cccc(C(C)C)c1N,inactive,
CO[Si](OC)(OC)OC,inactive,
NS(=O)(=O)c1cc2c(cc1Cl)NC(CSCc1ccccc1)=NS2(=O)=O,,0.107% [at 18.6 µM] (inactive)
CCCCOCC(C)OCC(C)O (stereo not drawn),inactive,
Cc1ccccc1C(=O)O,inactive,
CCCCCCCCCCCCCCCCCCOCC(O)CO (stereo not drawn),inactive,
C=CCOc1nc(OCC=C)nc(OCC=C)n1,inactive,
Cn1ccc2cc3c(cc21)CCN3C(=O)Nc1cccnc1,inactive,

# Experiment: qHTS assay to test for compound auto fluorescence at 590 nm (red) in HepG2 cell free culture (AID 720684)
# Conditions: cell-free medium autofluorescence, red 540/590 nm; series mostly up to 91.3 µM
# In short: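 Compounds are added to culture medium (MEM, 10% FBS) lacking cells, then fluorescence is read at excitation 540 nm, emission 590 nm, with Rose Bengal sodium as the equivalency standard.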
SMILES,outcome,"fluorescence, % of Rose Bengal"
CC(=O)CCc1ccc(O)cc1,inactive,
NC(=O)c1ncn([C@@H]2O[C@H](CO)[C@@H](O)[C@H]2O)c1N,inactive,
c1ccc(SCCSc2ccccc2)cc1,inactive,
CC(C)[N+](C)(C)CC(O)COc1cccc2ccccc12 (stereo not drawn),inactive,
C=C(C)[C@H]1CC=C(C)CC1,inactive,
CSc1nc(NC2CC2)nc(NC(C)(C)C)n1,inactive,
CC(O)CN(CCCN(C)C)CCCN(C)C (stereo not drawn),inactive,
COC[C@H](c1ccc(C(F)(F)F)cc1)N1CCN(C2(C)CCN(C(=O)c3c(C)ncnc3C)CC2)C[C@H]1C,inactive,
OCCN1C[C@H](O)[C@@H](O)[C@H](O)[C@H]1CO,inactive,
[O-][N+](=Nc1ccccc1)c1ccccc1,inactive,
O=[N+]([O-])c1ccc(Oc2ccc([N+](=O)[O-])cc2)cc1,inactive,
OCC(O)[C@@H](O)[C@H](O)[C@H](O)CO[C@H]1O[C@H](CO)[C@@H](O)[C@H](O)[C@H]1O (stereo partly drawn),inactive,
CC(C)c1cccc(O)c1,inactive,
CO,inactive,
COc1cccc(Br)c1,inactive,
CCc1cc(S(=O)(=O)O)c2cc(C(C)C)cccc1-2,inactive,
O=C(O)C(O)[C@H](O)[C@@H](O)[C@H](O)[C@H](O)CO (stereo partly drawn),inactive,
CCCCCCCCC=O,inactive,

SMILES,outcome,"fluorescence, % of Rose Bengal"
C=C(C)C(=O)NCCCN(C)C,inactive,
CC(C)(O)C(=O)c1ccc(OCCO)cc1,inactive,
N#CCN(CC#N)CCN(CC#N)CC#N,inactive,
CC/C=C\CCCCO,inactive,
COc1cccc(OC)c1,inactive,
CCCCCCOC(=O)c1ccccc1O,inactive,
CC(C)N1C(=O)c2ccccc2C1=O,inactive,
O=[N+]([O-])c1ccc(CCO)cc1,inactive,
COc1cc(O)cc(O)c1,inactive,
O=C(O)CCNC(=O)c1ccc(N=Nc2ccc(O)c(C(=O)O)c2)cc1,inactive,
CC(C)c1cccc(C(C)C)c1N,inactive,
CO[Si](OC)(OC)OC,inactive,
NS(=O)(=O)c1cc2c(cc1Cl)NC(CSCc1ccccc1)=NS2(=O)=O,,0.12% [at 18.6 µM] (inactive)
CCCCOCC(C)OCC(C)O (stereo not drawn),inactive,
Cc1ccccc1C(=O)O,inactive,
CCCCCCCCCCCCCCCCCCOCC(O)CO (stereo not drawn),inactive,
C=CCOc1nc(OCC=C)nc(OCC=C)n1,inactive,
Cn1ccc2cc3c(cc21)CCN3C(=O)Nc1cccnc1,inactive,
